Data: PubChem BioAssay AID624405 (Broad Institute, 2012)
Among all 1,900 compounds or so, about 250 (13%) were called active. Inconclusive results (about 4%) are left out.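 Rule for the calls: active = fitted curve reaches 40% rescue activity at or below the top valid dose, in every test run; inconclusive = test runs disagree, some active and some inactive; inactive = every run misses the threshold or moves the wrong way.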 The list is a sample of the results. Measured potencies and affinities stand elsewhere.

Assay: suppressors of statin myotoxicity in myotubes, dose response, cell-based, C2C12 myotubes, ATP luminescence, cherry pick (AID 624405);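 note: myotubes are challenged with simvastatin at 10 µM to lower ATP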
Conditions: C2C12 myotubes + simvastatin, 48 h, scaled: DMSO wells 0, geranylgeraniol wells 100; series mostly up to 19.5 µM

Row | SMILES | outcome
1 | COc1ccc(NC(=O)Nc2ccc3c(c2)C(=O)N([C@@H](C)CO)C[C@@H](C)[C@@H](CN(C)Cc2ccc(C(F)(F)F)cc2)OCCCC[C@H](C)O3)cc1 | inactive
2 | CCOc1ccc(-c2nc(CSCC(=O)NCCN3CCOCC3)c(C)o2)cc1 | inactive
3 | COc1ccc(NC(=O)Nc2cccc3c2O[C@@H](CN(C)C(=O)Nc2cccc4ccccc24)[C@H](C)CN([C@H](C)CO)C3=O)cc1 | inactive
4 | Cn1ccnc1SCC(=O)Nc1ccccc1 | inactive
5 | Cc1cc(=O)[nH]c(Nc2c(C)n(C)n(-c3ccccc3)c2=O)n1 | inactive
6 | CCOC(=O)c1cnn(-c2ccccc2)c1-n1cccc1 | inactive
7 | O=C(Cc1cccs1)Nc1nnc(Cc2ccccc2)s1 | inactive
8 | CC(=O)O[C@@H]1[C@H]2[C@@H](C[C@@H](C)[C@@H]3C=CC(=O)[C@@]13C)OC(=O)[C@@H]2C | inactive
9 | COc1ccc(S(=O)(=O)NC(CC(=O)NCc2ccc3c(c2)OCO3)c2ccco2)cc1 (stereo not drawn) | inactive
10 | COc1ccc(S(=O)(=O)NCCC(=O)NCc2ccccc2)cc1 | inactive
11 | O=C(Nc1ncn[nH]1)c1c(Cl)ccc(Cl)c1Cl | inactive
12 | CCCS(=O)(=O)N1CCCC(C(=O)NCCN2CCC(Cc3ccccc3)CC2)C1 (stereo not drawn) | inactive
13 | CCOC(=O)CC(=O)CSc1ncc(C(=O)OCC)c(N)n1 | inactive
14 | CC(=O)N(C)c1ccc(NC(=O)Cc2cccc3ccccc23)cc1 | inactive
15 | C[C@H]1CN([C@@H](C)CO)C(=O)c2cccc(NS(=O)(=O)c3ccc(Cl)cc3)c2O[C@H]1CN(C)Cc1ccc(-c2ccccc2)cc1 | inactive
16 | COc1ccc(OCC(O)CN2C(=O)NC(C)(C)C2=O)cc1 (stereo not drawn) | inactive
17 | CN(C)CCCNc1ncnc2c1cnn2Cc1ccccc1Cl | inactive
18 | CNC(=O)Cn1ncc2c(C)n(Cc3ccc(C)cc3)c(C)c2c1=O | inactive
19 | Cc1ccc(CC(=O)c2ccc(Cl)cc2)cc1 | inactive
20 | COC(=O)c1cccc(OCC(O)Cn2ccnc2)c1 (stereo not drawn) | inactive
21 | C[C@H]1CN([C@@H](C)CO)C(=O)Cc2cc(NS(=O)(=O)c3ccc(F)cc3)ccc2O[C@@H]1CN(C)Cc1ccc2c(c1)OCO2 | inactive
22 | C[C@H]1CN([C@@H](C)CO)C(=O)c2cccc(NC(=O)Nc3ccc4c(c3)OCO4)c2O[C@H]1CN(C)S(=O)(=O)c1ccc(Cl)cc1 | inactive
23 | C[C@@H]1CCCCO[C@@H](CN(C)CC2CCCCC2)[C@@H](C)CN([C@H](C)CO)C(=O)c2cc(NS(=O)(=O)c3ccc(F)cc3)ccc2O1 | inactive
24 | Cc1ccc(C(=O)NNC(=O)C2CCN(Cc3ccc(Cl)c(Cl)c3)CC2)cc1 | inactive
25 | C[C@H](CO)N1C[C@H](C)[C@@H](CN(C)CC2CCCCC2)Oc2ccc(NS(=O)(=O)c3ccc(Cl)cc3)cc2CC1=O | inactive
26 | C[C@@H]1CN([C@H](C)CO)C(=O)Cc2cc(NS(=O)(=O)c3ccc(Cl)cc3)ccc2O[C@@H]1CN(C)Cc1ccc(C(F)(F)F)cc1 | inactive
27 | C[C@@H]1CN([C@H](C)CO)C(=O)Cc2cc(NS(=O)(=O)c3ccc(Cl)cc3)ccc2O[C@H]1CN(C)Cc1ccc2c(c1)OCO2 | inactive

Row | SMILES | outcome
28 | COc1ccc(S(=O)(=O)Nc2ccc3c(c2)CC(=O)N([C@@H](C)CO)C[C@H](C)[C@@H](CN(C)Cc2ccccc2)O3)cc1 | inactive
29 | COc1ccc(CN(C)C[C@H]2Oc3ccc(NS(=O)(=O)c4ccc(F)cc4)cc3CC(=O)N([C@H](C)CO)C[C@H]2C)cc1 | inactive
30 | C[C@@H]1CN([C@H](C)CO)C(=O)Cc2cc(NS(=O)(=O)c3ccc(F)cc3)ccc2O[C@H]1CN(C)CC1CCCCC1 | inactive
31 | COc1ccc(S(=O)(=O)Nc2ccc3c(c2)C(=O)N([C@H](C)CO)C[C@@H](C)[C@H](CN(C)S(=O)(=O)c2ccc(F)cc2)OCCCC[C@@H](C)O3)cc1 | inactive
32 | CCn1c(CSc2nc3ccccc3[nH]2)n[nH]c1=S | inactive
33 | COc1ccc(S(=O)(=O)Nc2ccc3c(c2)CC(=O)N([C@@H](C)CO)C[C@@H](C)[C@H](CN(C)Cc2ccc(Oc4ccccc4)cc2)O3)cc1 | inactive
34 | COc1cc(C)c(C(C)C)cc1S(=O)(=O)NCCCn1ccnc1 | inactive
35 | COC(=O)c1sc(S(=O)(=O)Nc2ccc3cn[nH]c3c2)c(C(=O)OC)c1C | inactive
36 | C[C@H](CO)N1C[C@H](C)[C@H](CN(C)S(=O)(=O)c2ccccc2)OCCCC[C@H](C)Oc2ccc(NS(C)(=O)=O)cc2C1=O | inactive
37 | COc1ccc(-n2c(SCC(=O)N3CCCCC3)nc(O)cc2=O)cc1 | inactive
38 | CCOC(=O)N1CCN(C(=O)C2CC(c3ccccc3OC)=NO2)CC1 (stereo not drawn) | inactive
39 | COc1cc2oc3ccccc3c2cc1N(CC(=O)N1CCCCC1)S(=O)(=O)c1ccc(C)cc1 | inactive
40 | Cn1ncc(Cl)c1C(=O)Nc1cccnc1 | inactive
41 | O=C(O)C1CCCCC1C(=O)Nc1ccccn1 (stereo not drawn) | inactive
42 | CC1CCN(C(=O)c2cc(F)c(F)cc2Cl)CC1 | inactive
43 | CCCCCCC(=O)N1CCN(c2cc3c(cc2F)c(=O)c(C(=O)O)cn3CC)CC1 | inactive
44 | CCOc1ccccc1Nc1nc(N)nc(Cl)c1CC | inactive
45 | O=C(NCc1cccnc1)C1CC(=O)N(CCc2ccccc2)C1 (stereo not drawn) | inactive
46 | CCOC(=O)N1CCN(c2c(N3CCN(c4cc(C)ccc4C)CC3)c(=O)c2=O)CC1 | inactive
47 | C[C@H]1CN([C@@H](C)CO)C(=O)c2cccc(NS(=O)(=O)c3cccs3)c2O[C@@H]1CN(C)Cc1ccc(Oc2ccccc2)cc1 | inactive
48 | C[C@H](CO)N1C[C@H](C)[C@@H](CN(C)Cc2ccc3c(c2)OCO3)Oc2ccc(NS(=O)(=O)c3ccc(F)cc3)cc2CC1=O | inactive
49 | COc1ccc(OC)c(CNC(=O)C2CCCN(c3nc4ccccc4o3)C2)c1 (stereo not drawn) | inactive
50 | CCCS(=O)(=O)N1CCCC(C(=O)N2CCN(c3ccccc3)CC2)C1 (stereo not drawn) | inactive
51 | CN(C)c1nc(Oc2ccc(C(=O)OCC(=O)Nc3ccccc3)cc2)nc(N(C)C)n1 | inactive
52 | COc1ccc(C#Cc2ccc3c(c2)O[C@H](CN(C)C(=O)Nc2cccc(OC)c2)[C@@H](C)CN([C@H](C)CO)S3(=O)=O)cc1 | inactive
53 | C[C@H](CO)N1C[C@H](C)[C@H](CN(C)C(=O)Cc2ccccc2)OCCCC[C@H](C)Oc2ccc(NC(=O)Nc3ccc(C(F)(F)F)cc3)cc2C1=O | inactive
